# Bioassay records deposited in PubChem BioAssay by National Center for Advancing Translational Sciences (NCATS).
# The list is not random: actives were taken first. Their share in the collection is about 2.4%.
# D2 ag-1: HTS Assay for Allosteric Agonists of the Human D2 Dopamine Receptor: Primary Screen for Agonists; 340,000 compounds, 0.53% hits; HEK293 T-REx D2 cells, calcium flux agonist mode; activation, % at 2 µM; AID 485358, 2010; D(2) dopamine receptor (Homo sapiens), P14416;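 active = activation over 3 SD above normal in the single-dose calcium agonist read, cut at about 30% in these data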; also: 0% is about no effect
# Target sequence (P14416 whole entry, looked up): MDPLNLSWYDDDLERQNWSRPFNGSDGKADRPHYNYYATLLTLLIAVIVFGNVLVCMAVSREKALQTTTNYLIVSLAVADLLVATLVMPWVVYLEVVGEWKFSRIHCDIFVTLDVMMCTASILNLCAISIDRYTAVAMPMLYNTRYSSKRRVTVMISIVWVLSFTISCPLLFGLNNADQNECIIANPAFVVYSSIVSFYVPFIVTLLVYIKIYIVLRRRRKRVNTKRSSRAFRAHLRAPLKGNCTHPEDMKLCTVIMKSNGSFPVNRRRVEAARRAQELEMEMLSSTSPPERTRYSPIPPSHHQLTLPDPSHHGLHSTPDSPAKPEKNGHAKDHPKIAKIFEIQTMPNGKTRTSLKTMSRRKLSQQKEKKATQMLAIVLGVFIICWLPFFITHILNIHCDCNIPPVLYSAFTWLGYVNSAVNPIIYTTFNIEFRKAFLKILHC
#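 Calcium-flux readout, 1 cycle/sec over 180 s following compound pin transfer, in inducible HEK293 Trex D2 cells (force-coupled); dopamine controls included. Positive calcium responses during this window marked compounds as potential agonists.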
# D2 PAM-1: HTS Assay for Positive Allosteric Modulators of the Human D2 Dopamine Receptor: Primary Screen for Potentiators; HEK293 T-REx D2, calcium flux, EC20 dopamine potentiation; potentiation, % at 10 µM; 340,000 compounds, 0.34% hits;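 active = potentiation over 3 SD above the plate norm, cut at about 30% in these data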; also: 0% is about no effect
#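 Tetracycline-induced Hek293 Trex D2 cells, force-coupled to calcium, loaded with no-wash calcium dye. Compound added with 180 s kinetic read for agonism, then EC20 dopamine and a further 180 s read for potentiation.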
# D2 PAM-2: Beta-Arrestin HTS for Positive Allosteric Modulators of the Human D2 Dopamine Receptor: Potentiators | D(2) dopamine receptor (Homo sapiens), P14416 | DiscoveRx D2 beta-arrestin cells, luminescence, 90 min; 100% = 57 uM dopamine signal | potentiation, % (concentration not given with the values) | 360,000 compounds, 0.23% hits; in the data active = potentiation above about 50%
#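 PathHunter beta-arrestin assay in DiscoveRx D2 cells. Compounds were added with an EC20 of dopamine (50 nM final) for 90 min at 37 deg C. Luminescence was read 1 h after detection reagent, with 57 uM dopamine as the EC100 control.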
# D2 antag: HTS Assay for Allosteric Antagonists of the Human D2 Dopamine Receptor: Primary Screen for Antagonists | inhibition, % at 10 µM | AID 485344, 2010 | HEK293 TREx D2 cells, calcium flux, dopamine EC80 | D(2) dopamine receptor (Homo sapiens), P14416 | 340,000 compounds, 2% hits; in the data active = inhibition above about 30%; inactive = below that, where a call was filed; also: 0% is about no effect
#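 Read-out: kinetic calcium fluorescence (1 cycle/s) in inducible HEK293 T-REx D2 cells after an EC80 dopamine addition that followed 180 s compound preincubation. Loss of the dopamine response indicates antagonism.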
# D2 ag-2: Beta-Arrestin HTS for Positive Allosteric Modulators of the Human D2 Dopamine Receptor: Agonists; AID 624465, 2012; D(2) dopamine receptor (Homo sapiens), P14416; DiscoveRx PathHunter D2 beta-arrestin, luminescence, 90 min; 100% = 57 uM dopamine signal; 360,000 compounds, 0.084% hits; activation, % (no concentration beside the values); in the data active = activation above about 40%
#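 Agonist mode: compounds alone added to overnight-plated D2 PathHunter cells for 90 min at 37 C, with 57 uM final dopamine (EC100) defining full response. Beta-arrestin recruitment detected by chemiluminescent reagent, read after 1 h at ambient temperature.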
# Active calls of the source: *; ? = inconclusive; . = no result shown.
SMILES,D2 ag-1,D2 PAM-1,D2 PAM-2,D2 antag,D2 ag-2
COc1ccc(CCNC(=O)c2ccc3nc(-c4ccco4)c(-c4ccco4)nc3c2)cc1OC,6,10,61*,-6,9
COc1ccccc1C(=O)Nc1nc2ccccc2[nH]1,0,3,-7,-9,-4
Cc1cc(S(=O)(=O)N2CCN=C2c2ccccc2)c(Cl)cc1Cl,30*,-9,18,-1,-1
Cc1ccc(C(=O)OCc2nnc(-c3ccccc3)o2)o1,1,32*,6,17,-3
COc1ccc(-c2cc(C(F)(F)F)nc(SCC(=O)Nc3ccc(O)cc3)n2)cc1OC,0,-1,.,.,.
CC(C)c1ccccc1NC(=O)CNCCOc1ccccc1F,31*,-26,-11,46*,1
N/C(CN1CCCC1=O)=N\OC(=O)c1ccc(Cl)cc1,0,16,14,-2,2
Cc1cc(C)c(NC(=O)c2ccc(CN3CCc4ccccc4C3)cc2)c(C)c1,8,-24,-43,52*,-1
COc1ccc(-c2cc(C(=O)NCc3ccc(Cl)cc3)no2)cc1OC,0,-7,0,-7,2
Cc1cc(C(=O)COc2ccc(Br)cc2F)c(C)n1CC1CCCO1 (stereo not drawn),.,.,-15,.,-1
CCCn1c(SCC(=O)Nc2nnc(CC)s2)nnc1-c1ccco1,0,38*,29,7,-1
O=C1N=C(N2CCOCC2)S/C1=C\c1cccs1,-1,-12,-9,-7,-1
Cc1nc2c(o1)C(=O)c1ccccc1C2=Nc1ccccc1,.,.,51*,.,?
Cc1ccc(C)c(NS(=O)(=O)c2ccc3oc(=O)c4ncn(C)c4c3c2)c1,.,3,.,.,.
CC(NC(=O)c1ccccc1F)c1nnc(SCC(=O)Nc2nccs2)n1C (stereo not drawn),1,41*,-3,-3,4
CC(C)N=c1scc(-c2cccs2)n1/N=C/c1ccc(O)c(O)c1O,5,4,55*,-8,?
COC(=O)C(C(C)=O)C1=C/C(=N\S(=O)(=O)c2ccc(C)cc2)c2ccccc2C1=O (stereo not drawn),1,-4,50*,-4,8
COc1ccc(OC)c(-c2cc(C(=O)NCc3ccc(Cl)cc3)no2)c1,1,-13,-19,62*,-3
CC(C)CCNC(=O)CN1C(=O)COc2ccc(S(=O)(=O)N3CCOCC3)cc21,1,-13,.,.,.
O=C(c1ccc(Br)s1)N1CCN(Cc2ccc3c(c2)OCO3)CC1,0,-23,-22,78*,0
CCSc1nc2c(c(=O)[nH]c(=O)n2C)n1C/C=C(/C)Cl,0,48*,4,3,-1
Cc1cc(O)c2c(c1)C(=O)c1cc(O)cc(O)c1C2=O,.,.,-4,.,-5
Cc1cc2n(n1)C(c1ccccc1)CC(c1ccc(Br)cc1)=N2 (stereo not drawn),8,-2,10,52*,6
CCc1ccc(S(=O)(=O)c2cn(CC(=O)Nc3ccc(C)cc3)c3ccccc3c2=O)cc1,1,-8,.,.,.
O=C(O)CCCCCNS(=O)(=O)/C=C/c1ccccc1,0,2,-3,6,-3
SMILES,D2 ag-1,D2 PAM-1,D2 PAM-2,D2 antag,D2 ag-2
CCc1ccc(N=C2NC(=O)/C(=C/c3cc(OC)c(O)c(OC)c3)S2)cc1,5,-21,-55,15,?
COCCn1c(-c2ccccc2)nc(=S)c2c1CC(C)(C)OC2,1,37*,29,11,-2
O=C(CSc1nc2sc3c(c2c(=O)[nH]1)CCCC3)NCCO,0,-8,-8,42*,-6
O=C(C1COc2ccccc2O1)N1CCN(c2ccc(C(F)(F)F)cn2)CC1 (stereo not drawn),.,.,-8,.,2
Cc1ccc(CNC(=O)c2cc(=O)c3cc(C)cc(C)c3o2)cc1,-1,-24,.,.,.
Cc1nn(CC(=O)N2CCN(c3cccc(Cl)c3)CC2)c(=O)c2c1sc1ccccc12,0,-5,.,.,.
CSc1nc(Nc2ccc(C)cc2)c(C#N)c(-c2ccccc2)n1,-1,-14,.,.,.
Cc1nnc(C)c2c(C)n(-c3ccc4ncccc4c3)c(C)c12,0,1,-3,32*,2
CCCSc1ccc([C@@H]2[C@@H]3C(=O)N(C)C(=O)[C@@H]3[C@]3(C(=O)OC)CCCCN23)cc1OC,2,4,-11,35*,-1
COc1ccc(NC(=O)C2CCCN(S(=O)(=O)c3ccc4c(c3)CCCC(=O)N4)C2)c(OC)c1 (stereo not drawn),.,3,.,.,.
CCC(=O)N1CCc2cc(S(=O)(=O)CCC(=O)NC3CCCCC3)ccc21,1,5,-5,-2,0
CCCOc1ccc(C(=O)CCC(=O)OCC(=O)N(C)c2c(N)n(Cc3ccccc3)c(=O)[nH]c2=O)cc1,1,-20,-11,9,1
O=C(CN1CCC(NC(=O)c2ccco2)CC1)Nc1ccccc1C(F)(F)F,0,9,-6,50*,-1
Cc1cc(C)c2c(n1)nn1c(NCCCN(C)C)cc(C)nc21,-1,34*,8,-9,-2
CCc1ccc(CN(Cc2ccco2)c2cnc(S(C)(=O)=O)nc2C(=O)Nc2ccccc2Cl)cc1,.,9,.,.,.
CCC(C)N1C(=O)/C(=C/c2c(NCCCOC(C)C)nc3c(C)cccn3c2=O)SC1=S (stereo not drawn),34*,20,-3,25,-3
O=C1C=C(c2cccc3c2Oc2ccccc2S3)C[C@@H](c2ccc(Cl)cc2)C1,1,-6,-3,-6,-2
CCOC(=O)c1c(SCC(=O)Nc2nc(C)cs2)nc(=O)[nH]c1C,0,4,-4,32*,-3
O=C(O)c1cc(-c2cccs2)nc2ccc(Br)cc12,0,0,.,34*,.
O=c1c2c3c(sc2n(Cc2cc(=O)n4ccccc4n2)c(=O)n1-c1ccc(Cl)cc1)CCC3,0,-8,.,.,.
COc1cc(C(=O)O/N=C(\N)c2ccc([N+](=O)[O-])cc2)cc(OC)c1OC,1,-6,15,13,8
O=C1CCC(=O)N1CCC(c1ccc(F)cc1)c1ccco1 (stereo not drawn),2,9,-17,17,-1
Cc1c(C(=O)N2CCCCCC2)nnn1-c1nonc1N,1,1,-21,41*,-3
CC1CCN(CCCCOc2cccc(C(C)C)c2)CC1,0,-29,-12,58*,0
